The list is not random: actives were taken first. Their share in the collection is about 7.4%.
p53 reactivator: re-activators of mutant p53; H1299 p53-A138V BP100-luciferase reporter, luminescence, 24 h; Potency, µM (series often up to 92.2 µM), actives largely listed as activators; 320,000 compounds, 0.063% hits; note: nearly all actives have a fitted effect of over 45% in size
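H1299 (p53-null), stable ts p53-A138V + BP100-Luc; 1000 cells/well, Opti-MEM/10% FBS; cpd 4 pt, 1:5; 24 h, 37 deg C, 5% CO2; detection reagent 10 min RT; luminescence.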
SMN2 splice enh: enhancers of SMN2 splice variant expression. HEK293 SMN2-luciferase splicing reporter, luminescence, 30-36 h. Potency, µM (highest dose often 46.1 µM), actives largely listed as activators. 210,000 compounds, 2.8% hits. AID 1458; note: nearly all actives have a fitted effect of over 55% in size
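HEK293 cells carry an SMN2 […]–luciferase reporter in which exon 7 inclusion puts luciferase in frame. Cells were plated 10-12 h before compound addition, then incubated 30-36 h at 37C. ONE-Glo luminescence was read; sodium butyrate at 4.5 mM final served as control.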
FLuc modulator: firefly luciferase modulation, counter-screen for miR-21 project | P08659 | purified FLuc, Km substrates, luminescence inhibition | 360,000 compounds, 6.9% hits | Potency, µM (doses to about 57.5 µM), usual class: inhibitors; note: nearly all actives have a fitted effect of over 55% in size
Target sequence (P08659 whole entry, looked up): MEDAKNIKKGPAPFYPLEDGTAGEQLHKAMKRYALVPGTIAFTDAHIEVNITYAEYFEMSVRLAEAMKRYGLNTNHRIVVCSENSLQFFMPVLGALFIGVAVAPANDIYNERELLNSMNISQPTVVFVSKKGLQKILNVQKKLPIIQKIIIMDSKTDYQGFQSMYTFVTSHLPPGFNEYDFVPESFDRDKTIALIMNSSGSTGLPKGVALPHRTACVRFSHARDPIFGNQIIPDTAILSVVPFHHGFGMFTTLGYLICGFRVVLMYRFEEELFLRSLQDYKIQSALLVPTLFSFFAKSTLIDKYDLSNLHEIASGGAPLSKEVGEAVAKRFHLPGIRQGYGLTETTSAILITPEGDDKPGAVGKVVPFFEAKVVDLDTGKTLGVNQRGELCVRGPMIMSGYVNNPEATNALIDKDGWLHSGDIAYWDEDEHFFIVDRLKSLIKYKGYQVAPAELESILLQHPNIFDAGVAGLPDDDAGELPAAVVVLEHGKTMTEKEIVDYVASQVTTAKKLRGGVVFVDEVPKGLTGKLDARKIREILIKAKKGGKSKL
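Biochemical qHTS of compounds, final roughly 60 µM downward over six points, against 10 nM purified firefly luciferase using Km concentrations of substrates (10 uM D-luciferin, 10 uM ATP) in Tris acetate pH 7.5 buffer; luminescence output.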
Rab9 promoter act: activators of Rab9 promoter; Huh7 Rab9 promoter-luciferase reporter, luminescence, 24 h; Potency, µM (series often up to 9.22 µM), usual class: activators; 320,000 compounds, 2.8% hits; note: nearly all actives have a fitted effect of over 60% in size
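Quantitative HTS format; Huh7 Rab9-luciferase reporter cells (1500/well) receive compound 2 h post-plating, incubate 24 h at 37 °C, then get luciferase reagent for 10 min before luminescence reading.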
NPC1 prom act: activates the NPC1 promoter | Huh7 NPC1 promoter luciferase reporter, 24 h | Potency, µM (highest dose often 9.22 µM), most hits filed as activators | 320,000 compounds, 2.4% hits | AID 485313; note: nearly all actives have a fitted effect of over 60% in size
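Stable NPC1-promoter luciferase Huh7 line; cpd (DMSO) 24 h, 37 °C, 5% CO2; Amplite luciferase reagent 10 min RT; luminescence readout. qHTS format.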
ELG1 genotoxic: induces genotoxicity in HEK293T cells with luciferase-tagged ELG1; 330,000 compounds, 1.3% hits; AID 504466; HEK293T ELG1-luciferase reporter, luminescence, 16 h; Potency, µM (doses to about 46 µM), usual class: activators; note: nearly all actives have a fitted effect of over 60% in size
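Step 1: seed 2,000 HEK293T ELG1-luciferase cells per well. Step 2: add compound or DMSO, incubate 16 hr at 37 °C. Step 3: ONE-Glo, 30 min at room temperature, read luminescence.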
Numbers stand for hits; – = inactive; ? = inconclusive; · = no result given; [ ] = dose if it differs, or a comment. Calls come from the whole dose curve; as a rule, active = well fitted curve in the direction sought with a large enough effect; inconclusive = small, poorly fitted or top-dose-only effect, or another doubt; inactive = no such curve, though single readings can be large; an effect the other way counts as inactive or inconclusive.

SMILES	p53 reactivator	SMN2 splice enh	FLuc modulator	Rab9 promoter act	NPC1 prom act	ELG1 genotoxic
COC(=O)c1ccc(OC(=O)c2cccnc2SC)cc1	–	·	?	–	–	–
O=C(NCc1ccccn1)c1cn(-c2ccccc2)nc1-c1ccc(Cl)cc1	–	–	19µM	–	–	–
Cc1c(Cl)cccc1NC(=O)CCS(=O)(=O)c1cccc2nsnc12	·	–	–	·	·	·
Cc1ccc(C(=O)Nc2ccc3c(c2)nc2n3CCSC2)cc1	–	·	2.7µM	0.56µM	0.71µM	?
COc1cccc2cc(NC(=O)C3CCCCC3)c(=O)oc12	–	?	?	1.8µM	3.2µM	?
Cc1nc(Nc2nc3ccccc3o2)nc(C)c1C	–	5.6µM	8.5µM	?	1µM	?
Cc1ccc2nc(SCC(=O)c3cc(C)n(C)c3C)[nH]c2c1	–	–	–	–	–	–
COc1ccc(-n2nc(C(=O)NCC(=O)N3CCOCC3)c3ccccc3c2=O)c(OC)c1	–	·	24µM	–	–	–
O=C(O)c1ccc(Cn2nnc3sc4c(c3c2=O)CCCC4)cc1	–	–	13.5µM	?	–	?
COC(=O)C1=C(C)C(c2ccc(OC)cc2OC)NC(=O)N1 (centres undefined)	–	–	–	–	–	–
C/C(NC(=O)c1ccccc1F)=C1\C(=O)C[C@@H]2[C@H]1C2(C)C	13µM	·	15µM	?	?	?
O=C(NCc1cccc(Cl)c1)C1CCCN(c2nn3cc(-c4ccc(F)cc4)nc3s2)C1 (centres undefined)	·	·	9.5µM	·	·	·
COC(=O)c1cc(-c2ccc3c(c2)OCO3)nc2ccccc12	–	–	17µM	–	–	–
CCN(C(=O)Cn1cnc2onc(-c3ccc(F)cc3)c2c1=O)c1ccc(OC)cc1	·	·	–	·	·	·
COc1ccc(/C=C/c2nnc(NC(=O)CC(C)C)s2)cc1	–	·	?	–	–	–
Cc1ccc(C(CC(=O)c2ccco2)SCCO)cc1 (centres undefined)	–	–	11µM	–	–	?
CC(NC(=O)Cn1c(-c2cccs2)cc2cc(F)ccc21)c1ccccc1 (centres undefined)	·	·	–	·	·	·
Cc1ccc(-c2cc(C(=O)N/N=C/c3ccccc3O)n[nH]2)o1	–	·	?	–	–	?
COc1ccc(/C=C2\Oc3ccccc3C2=O)cc1	–	·	·	·	·	2.31µM
COC(=O)C1C(=O)c2c([nH]c(C(=O)OCCOC(C)C)c2C)CC1C (centres undefined)	–	–	13µM	?	–	?
COc1cccc(C(=O)Nc2nnc(-c3ccccc3)s2)c1OC	–	·	12µM	1.8µM	2.5µM	?
CC(Cl)c1cc(-c2ncc(C(F)(F)F)cc2Cl)no1 (centres undefined)	–	–	?	–	–	–
COc1ccc(/C(C)=N/Nc2cccc(C(=O)O)c2)cc1OC	–	10µM	3.79µM	1.12µM	1µM	5.17µM
O=C(N/N=C/c1cccnc1)c1ccccc1	–	·	?	–	–	–
O=C(O)CN1C(=O)/C(=C\c2cccc(OC(=O)c3ccco3)c2)SC1=S	–	·	23.9µM	–	–	–
SMILES	p53 reactivator	SMN2 splice enh	FLuc modulator	Rab9 promoter act	NPC1 prom act	ELG1 genotoxic
O=S(=O)(Nc1cccc(-c2ccc(N3CCCC3)nn2)c1)c1ccc(F)c(C(F)(F)F)c1	·	·	19µM	·	·	·
CCOC(=O)C(C)NC(=O)c1c2c(nc3ccccc13)C(=O)N(C1CCCCC1)C2 (centres undefined)	·	·	–	·	·	·
COc1ccc(Br)cc1CNC(=O)CN1C(=O)C(c2ccccc2)Oc2cccnc21 (centres undefined)	–	·	–	–	–	–
O=C(NCCC1=CCCCC1)c1ccc2c(c1)N(Cc1ccc(F)cc1)C(=O)c1ccccc1S2(=O)=O	·	–	–	·	·	·
CCOC(=O)C1CCN(C(=O)Cn2c(=O)cc(C)c3c(C)nn(C)c32)CC1	·	·	–	·	·	·
O=c1cc(-c2ccccc2Cl)oc2c(Br)ccc(O)c12	–	10µM	12µM	3.5µM	?	?
CSc1cccc(NC(=O)c2cc(S(=O)(=O)N3CCc4ccccc43)cn2C)c1	–	·	–	–	–	–
CCN(CC)CCNC(=O)CSc1nc2nc(C)c(Cc3ccccc3)c(C)n2n1	·	–	–	·	·	·
COc1cccc2c(Cl)c(CC=C(Cl)Cl)c(C)nc12	–	·	–	–	–	–
Cc1cc(CN2CCCC(N3CCc4ccccc4C3)C2)cc(C)c1O (centres undefined)	·	·	–	–	–	–
O=C(NNC(=O)c1ccc(NC(=O)C2CC2)cc1)c1ccc(F)cc1	?	·	–	–	–	–
COc1ccc(/C(N)=N/OC(=O)CSc2ccc(C)cc2)cc1	–	–	?	–	–	–
COc1ccc(CCC(=O)N2CCc3ccccc32)cc1	–	–	9.53µM	?	?	?

Compound activity (PubChem)
